From the supplement of paper PMC9950053 come the findings set out here.

Structures are written as SMILES. Where a name gives a salt, the structure may show the parent alone.

This experiment deals with Danio rerio larvae (5 dpf). Nature of the experiment: combined upward orientation toward moving lines (periods 7-14) minus DMSO control (percentage points); higher = more orientation with moving lines than DMSO larvae. As to conditions: 10 µM; exposure time: 3 h pre-incubation + 3 h imaging. On the procedure:
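Wild-type 5 dpf zebrafish larvae (n=48 per drug, 96-well plates, 28.5 °C) were exposed to Tocris FDA-approved library compounds at 10 µM (0.1% DMSO) for 3 h before and 3 h during imaging. Images were taken every 6 s during visual and acoustic stimuli, and larvae were tracked with Z-LaP Tracker. Each measure is the treated-group mean minus the DMSO control mean (n=844), in percentage points. This mapping covers compounds with 5-character plate codes.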
With `CC(=O)Nc1ccc(O)cc1` [Acetaminophen], the “combined upward orientation toward moving lines” value was -1.22.

As to `C#CCN[C@@H]1CCc2ccccc21` [Rasagiline mesylate], the “combined upward orientation toward moving lines” value was -1.34.

With `CC(=O)Oc1cc2c(s1)CCN(C(C(=O)C1CC1)c1ccccc1F)C2` (configuration not stated) [Prasugrel], the “combined upward orientation toward moving lines” value was -5.5.

As to `CN(C)CCc1c[nH]c2ccc(C[C@H]3COC(=O)N3)cc12` [Zolmitriptan], the “combined upward orientation toward moving lines” value is -1.47.

On to `COc1cc2nccc(Oc3ccc(NC(=O)C4(C(=O)Nc5ccc(F)cc5)CC4)cc3)c2cc1OC`, for which the “combined upward orientation toward moving lines” value is -10.5.

In the case of `CCc1nc(N)nc(N)c1-c1ccc(Cl)cc1` [Pyrimethamine], the “combined upward orientation toward moving lines” value worked out at 7.4.

Turning to `CC(C)(C(=O)O)c1ccc(C(O)CCCN2CCC(C(O)(c3ccccc3)c3ccccc3)CC2)cc1` (configuration not stated) [Fexofenadine hydrochloride], the “combined upward orientation toward moving lines” value was found to be 1.12.

As to `CN(C)C(=N)NC(=N)N` [Metformin hydrochloride], the “combined upward orientation toward moving lines” value turned out to be 1.11.

For the molecule `N#C[C@@H]1C[C@@H]2C[C@@H]2N1C(=O)[C@@H](N)C12CC3CC(CC(O)(C3)C1)C2` [Saxagliptin hydrochloride], the “combined upward orientation toward moving lines” value was -3.59.

In the case of `O=c1n(CCCN2CCN(c3cccc(Cl)c3)CC2)nc2ccccn12` [Trazodone hydrochloride], the “combined upward orientation toward moving lines” value is -3.19.

As to `COc1ccccc1Oc1c(NS(=O)(=O)c2ccc(C(C)(C)C)cc2)nc(-c2ncccn2)nc1OCCO` [Bosentan], the “combined upward orientation toward moving lines” value was -0.697.

With `CNCc1ccc(-c2[nH]c3cc(F)cc4c3c2CCNC4=O)cc1` [Rucaparib camsylate], the “combined upward orientation toward moving lines” value was 2.

On to `C[C@@H]1C[C@H]2[C@@H]3CCC4=CC(=O)C=C[C@]4(C)[C@@]3(F)[C@@H](O)C[C@]2(C)[C@@]1(O)C(=O)CO` [Dexamethasone], for which the “combined upward orientation toward moving lines” value is -5.03.

For `N#Cc1ccc2[nH]cc(CCCCN3CCN(c4ccc5oc(C(N)=O)cc5c4)CC3)c2c1` [Vilazodone hydrochloride], the “combined upward orientation toward moving lines” value is -4.15.

As to `CNS(=O)(=O)Cc1ccc2[nH]cc(CCN(C)C)c2c1` [Sumatriptan succinate], the “combined upward orientation toward moving lines” value was -8.09.

In the case of `Clc1ccc2nsnc2c1NC1=NCCN1` [Tizanidine hydrochloride], the “combined upward orientation toward moving lines” value was -5.19.

Regarding `OCc1cc(C(O)CNCCCCCCOCCCCc2ccccc2)ccc1O` (configuration not stated) [Salmeterol xinafoate], the “combined upward orientation toward moving lines” value was -1.98.

On to `CC[C@H]1OC(=O)[C@H](C)[C@@H](O[C@H]2C[C@@](C)(OC)[C@@H](O)[C@H](C)O2)[C@H](C)[C@@H](O[C@@H]2O[C@H](C)C[C@H](N(C)C)[C@H]2O)[C@](C)(O)C[C@@H](C)CN(C)[C@H](C)[C@@H](O)[C@]1(C)O` [Azithromycin], for which the “combined upward orientation toward moving lines” value is -3.81.

As to `CC(C)OC(=O)C(C)(C)Oc1ccc(C(=O)c2ccc(Cl)cc2)cc1` [Fenofibrate], the “combined upward orientation toward moving lines” value worked out at 6.13.

On to `CCCc1nn(C)c2c(=O)[nH]c(-c3cc(S(=O)(=O)N4CCN(C)CC4)ccc3OCC)nc12` [Sildenafil citrate], for which the “combined upward orientation toward moving lines” value was 0.372.

As for `COc1cc([C@@H]2c3cc4c(cc3[C@@H](O[C@@H]3O[C@@H]5CO[C@@H](C)O[C@H]5[C@H](O)[C@H]3O)[C@H]3COC(=O)[C@H]23)OCO4)cc(OC)c1O` [Etoposide], the “combined upward orientation toward moving lines” value was -2.65.

On to `CNC(=O)c1cc(Oc2ccc(NC(=O)Nc3ccc(Cl)c(C(F)(F)F)c3)cc2)ccn1` [Sorafenib], for which the “combined upward orientation toward moving lines” value is -23.2.

For `O=C(O)C[C@H](O)C[C@H](O)/C=C/c1c(C2CC2)nc2ccccc2c1-c1ccc(F)cc1` [Pitavastatin calcium], the “combined upward orientation toward moving lines” value is 2.14.

With `CCCCCCCN(CC)CCCC(O)c1ccc(NS(C)(=O)=O)cc1` (configuration not stated) [Ibutilide hemifumarate], the “combined upward orientation toward moving lines” value was -0.0944.

Regarding `Cc1cc2c(s1)Nc1ccccc1N=C2N1CCN(C)CC1` [Olanzapine], the “combined upward orientation toward moving lines” value came out at 3.25.

As for `COCCc1ccc(OCC(O)CNC(C)C)cc1` (configuration not stated) [Metoprolol tartrate], the “combined upward orientation toward moving lines” value is -3.38.

Turning to `C[C@H]1O[C@H](O[C@H]2[C@H](O)[C@@H](O)[C@@H](O[C@H]3[C@H](O)[C@@H](O)C(O)O[C@@H]3CO)O[C@@H]2CO)[C@H](O)[C@@H](O)[C@@H]1N[C@H]1C=C(CO)[C@@H](O)[C@H](O)[C@H]1O` (some centres not stated) [Acarbose], the “combined upward orientation toward moving lines” value came out at 4.65.

In the case of `CCCC1O[C@@H]2C[C@H]3[C@@H]4CCC5=CC(=O)C=C[C@]5(C)[C@H]4[C@@H](O)C[C@]3(C)[C@]2(C(=O)CO)O1` (some centres not stated) [Budesonide], the “combined upward orientation toward moving lines” value was found to be 0.263.

On to `OCCN1C[C@H](O)[C@@H](O)[C@H](O)[C@H]1CO` [Miglitol], for which the “combined upward orientation toward moving lines” value was -1.58.

Consider `NC(=O)OCC(COC(N)=O)c1ccccc1` [Felbamate], for which the “combined upward orientation toward moving lines” value came to 4.58.

On to `NS(=O)(=O)c1cc2c(cc1Cl)NC(C1CC3C=CC1C3)NS2(=O)=O` (configuration not stated) [Cyclothiazide], for which the “combined upward orientation toward moving lines” value was -2.57.

Regarding `CN[C@H]1CC[C@@H](c2ccc(Cl)c(Cl)c2)c2ccccc21` [Sertraline hydrochloride], the “combined upward orientation toward moving lines” value was -5.13.

As for `COc1cc(N)c(Cl)cc1C(=O)NC1CCN(CCCOc2ccc(F)cc2)CC1OC` (configuration not stated) [Cisapride], the “combined upward orientation toward moving lines” value is -4.69.

Regarding `COc1ccccc1OCC(O)CN1CCN(CC(=O)Nc2c(C)cccc2C)CC1` (configuration not stated) [Ranolazine dihydrochloride], the “combined upward orientation toward moving lines” value is 4.03.

In the case of `O=C1CCc2ccc(OCCCCN3CCN(c4cccc(Cl)c4Cl)CC3)cc2N1` [Aripiprazole], the “combined upward orientation toward moving lines” value was -7.24.

On to `OC(c1cc(C(F)(F)F)nc2c(C(F)(F)F)cccc12)C1CCCCN1` (configuration not stated) [Mefloquine hydrochloride], for which the “combined upward orientation toward moving lines” value was found to be 5.79.

On to `CC(C)COCC(CN(Cc1ccccc1)c1ccccc1)N1CCCC1` (configuration not stated) [Bepridil hydrochloride], for which the “combined upward orientation toward moving lines” value was 3.56.
